The record followed here is PubChem BioAssay AID1964107 (National Center for Advancing Translational Sciences (NCATS), 2024).

About 360 (1.2%) of roughly 31,000 compounds were called active. Not shown: some 8% with an inconclusive outcome. The sample as a whole holds a higher share of actives than the screen did. A number with no mark means an inactive call. The call rests on the fitted dose curve.
On the % scale 0 is the no-effect control and ±100 the full control effect; potency means the concentration at half of the fitted maximal effect.

For the experiment, the target named is Polyprotein P1234 (Chikungunya virus (strain S27-African prototype)) (UniProt Q8JUX6). Briefly: Primary qHTS for inhibitors of NSP2Pro chikungunya virus (CHIKV). Further: nearly all actives have a fitted effect of over 60% in size. Conditions: FRET peptide cleavage, fluorescence 1 h; series mostly up to 24.9 µM; activity change, negative = inhibition: at the top concentration. From the text: PI: Natalia J. Martinez Ph.D. National Center for Advancing Translational Sciences (NCATS), National Institute of Health (NIH), Rockville, Maryland Chikungunya virus (CHIKV) is a mosquito-borne RNA virus that has emerged as one of the most important global arboviral threats in the last decade. Although the first CHIKV vaccine has recently been FDA approved for use in healthy adults at increased risk, to date, there are no available antiviral drugs for CHIKV infection. CHIKV nsP2 protease plays a crucial role in the processing of the viral polypeptide precursor to release enzymes required for viral replication, thus making it a promising drug target for antiviral discovery. Here, we established a high-throughput pipeline to identify small molecule inhibitors of nsP2 proteolytic activity. The pipeline is composed of a suite of 1,536-well in vitro assays to support quantitative high-throughput (qHTS) screening campaigns. Specifically, we developed a fluorescence resonance energy transfer (FRET)-based assay using a fluorogenic peptide substrate encompassing an endogenous cleavage site and purified recombinant protease domain (nsP2pro). Using this assay, we interrogated ~37,000 small molecules, including those in drug repurposing libraries as well as chemically diverse and medicinal chemistry-friendly compounds. Hits were selected for follow-up validation against full-length nsP2 and an additional peptide. FRET-based 1,536-well assays for papain, hepatitis C virus NS3-4A, and human furin proteases were implemented to characterize compound selectivity. […] Novel compounds were identified to be potential nsP2 inhibitors and molecular docking analyses were performed to explain the binding mode of selected hits. In vitro antiviral activity was evaluated for a subset of compounds using a high-throughput CHIKV infection assay. To our knowledge, the pipeline presented here is unprecedented for CHIKV antiviral discovery research.
Sequence of Polyprotein P1234 (Chikungunya virus (strain S27-African prototype)) (Q8JUX6 whole entry, looked up): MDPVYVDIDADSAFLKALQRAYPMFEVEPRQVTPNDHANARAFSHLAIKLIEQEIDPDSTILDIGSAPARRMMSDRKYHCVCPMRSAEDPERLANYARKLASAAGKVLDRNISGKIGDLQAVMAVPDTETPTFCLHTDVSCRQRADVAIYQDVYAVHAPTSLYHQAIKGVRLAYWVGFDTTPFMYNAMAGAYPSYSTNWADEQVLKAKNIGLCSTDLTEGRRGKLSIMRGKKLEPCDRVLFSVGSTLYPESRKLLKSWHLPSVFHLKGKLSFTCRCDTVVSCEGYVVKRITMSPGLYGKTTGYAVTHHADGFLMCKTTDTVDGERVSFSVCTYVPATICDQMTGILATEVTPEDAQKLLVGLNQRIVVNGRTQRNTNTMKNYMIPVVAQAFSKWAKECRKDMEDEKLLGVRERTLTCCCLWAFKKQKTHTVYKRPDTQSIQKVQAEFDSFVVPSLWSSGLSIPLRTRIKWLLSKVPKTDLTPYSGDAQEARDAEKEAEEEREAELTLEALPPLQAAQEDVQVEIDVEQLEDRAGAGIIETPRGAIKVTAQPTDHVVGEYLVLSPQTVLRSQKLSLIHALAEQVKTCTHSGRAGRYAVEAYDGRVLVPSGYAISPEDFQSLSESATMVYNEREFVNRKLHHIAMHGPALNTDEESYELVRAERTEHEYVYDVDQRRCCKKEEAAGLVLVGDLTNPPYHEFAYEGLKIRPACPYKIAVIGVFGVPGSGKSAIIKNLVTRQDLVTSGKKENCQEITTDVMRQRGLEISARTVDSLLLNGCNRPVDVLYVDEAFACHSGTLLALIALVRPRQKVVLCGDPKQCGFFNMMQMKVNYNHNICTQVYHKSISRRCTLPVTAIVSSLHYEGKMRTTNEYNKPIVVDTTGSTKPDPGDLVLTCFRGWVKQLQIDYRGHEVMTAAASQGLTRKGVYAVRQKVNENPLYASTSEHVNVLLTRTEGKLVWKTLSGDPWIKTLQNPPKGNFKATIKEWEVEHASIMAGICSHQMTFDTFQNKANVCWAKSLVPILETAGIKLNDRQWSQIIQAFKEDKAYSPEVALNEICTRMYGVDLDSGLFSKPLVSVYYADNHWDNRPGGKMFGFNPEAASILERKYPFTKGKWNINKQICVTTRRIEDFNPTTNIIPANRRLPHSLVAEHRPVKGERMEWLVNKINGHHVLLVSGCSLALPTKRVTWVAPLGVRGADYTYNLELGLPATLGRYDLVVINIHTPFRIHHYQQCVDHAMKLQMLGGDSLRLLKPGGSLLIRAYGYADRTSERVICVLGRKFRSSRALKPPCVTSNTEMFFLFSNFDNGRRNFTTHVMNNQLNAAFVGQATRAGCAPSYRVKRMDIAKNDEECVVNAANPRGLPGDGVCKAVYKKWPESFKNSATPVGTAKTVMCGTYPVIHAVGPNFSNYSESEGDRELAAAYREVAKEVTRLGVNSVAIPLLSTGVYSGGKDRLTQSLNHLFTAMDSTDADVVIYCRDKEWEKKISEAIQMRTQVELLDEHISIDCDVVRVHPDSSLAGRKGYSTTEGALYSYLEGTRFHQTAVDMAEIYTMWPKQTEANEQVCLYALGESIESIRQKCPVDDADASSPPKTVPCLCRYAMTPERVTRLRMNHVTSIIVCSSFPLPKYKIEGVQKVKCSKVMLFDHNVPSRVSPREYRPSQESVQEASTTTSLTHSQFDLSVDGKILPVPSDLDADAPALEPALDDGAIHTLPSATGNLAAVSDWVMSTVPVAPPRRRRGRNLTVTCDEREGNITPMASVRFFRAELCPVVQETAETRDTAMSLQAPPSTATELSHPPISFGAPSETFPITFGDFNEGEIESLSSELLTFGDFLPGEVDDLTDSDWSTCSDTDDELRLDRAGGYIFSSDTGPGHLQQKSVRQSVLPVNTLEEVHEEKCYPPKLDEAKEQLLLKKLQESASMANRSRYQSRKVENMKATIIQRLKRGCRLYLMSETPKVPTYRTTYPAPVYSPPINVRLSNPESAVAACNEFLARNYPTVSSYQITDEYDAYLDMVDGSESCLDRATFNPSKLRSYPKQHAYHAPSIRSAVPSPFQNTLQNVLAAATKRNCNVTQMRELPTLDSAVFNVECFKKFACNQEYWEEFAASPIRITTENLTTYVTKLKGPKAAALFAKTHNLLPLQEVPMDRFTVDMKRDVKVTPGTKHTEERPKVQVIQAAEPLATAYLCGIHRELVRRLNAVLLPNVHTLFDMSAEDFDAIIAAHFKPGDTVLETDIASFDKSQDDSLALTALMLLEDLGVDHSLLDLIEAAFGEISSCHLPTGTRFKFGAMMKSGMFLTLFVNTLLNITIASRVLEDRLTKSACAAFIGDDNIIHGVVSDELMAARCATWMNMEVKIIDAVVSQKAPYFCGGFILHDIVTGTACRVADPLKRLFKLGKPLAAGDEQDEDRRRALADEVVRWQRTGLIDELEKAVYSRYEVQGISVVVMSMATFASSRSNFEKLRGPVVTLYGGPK
PROTOCOL TABLE (as described by Inglese J, Shamu CE and Guy RK. 2007) SEQUENCE No. (e.g., 1, 2, 3, etc.); […] (e.g., Cells, Incubation, Reagent, etc.); VALUE; DESCRIPTION. 1; Control / Compound; 20 nL; Echo 655 acoustic dispenser, Greiner 1536-well solid bottom black plate. 2; Enzyme; 4 uL; BioRAPTR FRD liquid dispenser (Beckman Coulter). 3; Incubation; 15 min; room temperature. 4; Reagent; 4 uL; 2.5 uM Peptide 2 substrate. 5; Incubation; 1 hr; room temperature. 6; Detection; Fluorescence; WiewLux microplate reader (PerkinElmer), 525 nm excitation, 598/25 nm emission. NOTES (numbers refer to sequence numbers above). 1. Briefly, 20 nL DMSO, positive control ZnAc (20nM final concentration), and test compounds were transferred into a 1,536-well solid bottom black plate (789176-F, Greiner One) via Echo 655 acoustic dispenser (Beckman Coulter). For primary screens, compounds were tested at 7 concentrations, 1:3 dilution points ranging from 25 uM to 34 nM. Follow-up confirmatory screens were carried out at 11 concentrations, 1:3 dilution points from 25 uM to 0.42 nM. 2. Four uL nsP2pro enzyme mix (150 nM final concentration) in 10 mM Tris-HCl pH 8.0 with 0.01% Tween 20 assay buffer was dispensed into the plate using a BioRAPTR FRD liquid dispenser (Beckman Coulter). 3. The plate was incubated at room temperature (protected from light) for 15 min 4. Four microliter of peptide 2 substrate (2.5 uM final concentration) in assay buffer was added to the plate. 5. After 1 hour, plates were immediately read on a ViewLux high-throughput CCD imager (Exposure = 10 sec, Gain = High, Speed = Slow, Binning = 2X). The above assay was also incorporated in the NCATS HTS facility41, which allowed for robotic liquid and compound dispensing, microplate handling, and fluorescence reading.. REFERENCE: Inglese J, Shamu CE and Guy RK, Reporting data from high throughput screening of small molecule libraries, Nature Chemical Biology, 2007, 3(8): 438-441. doi.org/10.1038/nchembio0807-438.
On the technique in general: qHTS replaces the single test concentration by a dilution series.
With `CCOC(=O)C1CCCN(CC(=O)Nc2cc(C)c3c(=O)oc4ccccc4c3n2)C1` (stereo unspecified), the “activity change, negative = inhibition” value was -8%.
For `COc1ccc(CCn2cc3c(c2-c2ccc(Br)cc2)c(=O)n(C)c(=O)n3C)cc1OC`, the “activity change, negative = inhibition” value was -19.2%.
Regarding `FC(F)(F)c1cccc(N2CCN(C(=S)Nc3ccncc3)CC2)c1`, the “activity change, negative = inhibition” value is 0.924%.
On the same count and under the same terms, then `O=C(O)c1ccc(CSc2nc3cccnc3n2Cc2cccc(F)c2)cc1`, with -15.8%; and `COc1ccccc1-c1nnc2n1N=C(c1ccc(OC(F)F)c(OCC3CC3)c1)CS2`, with -5.34%.
In the case of `CC(C)NC(=O)c1nn(-c2ccccc2F)nc1CO`, the “activity change, negative = inhibition” value was 0.972%.
On to `O=C(Nc1ncc(Cc2ccc(C(F)(F)F)cc2)s1)c1cnc(-c2ccccc2)o1`, for which the “activity change, negative = inhibition” value was -4.65%.
`Cc1nn(Cc2ccccc2Cl)c(C)c1CN(C)CC(O)COc1ccc(Cl)cc1` (stereo unspecified): the “activity change, negative = inhibition” value is 0.58%.
The same measure, in the same setting: then `Cc1cc(C)nc(NS(=O)(=O)c2ccc(NC(=O)c3cc(=O)c4ccc(C)c(C)c4o3)cc2)n1`, with -9.45%.
In the case of `CN(C(=O)c1ccc2c(c1)N(Cc1cccc(Cl)c1)C(=O)c1ccccc1S2=O)C1CCCCC1` (stereo unspecified), the “activity change, negative = inhibition” value is -7.42%.
On the same count and under the same terms, the value for `COc1ccc(CCNS(=O)(=O)c2cc(-c3cc(C)no3)ccc2C)cc1OC` was -12.3%.
As to `CC1CCN(S(=O)(=O)c2ccc3c(ccn3CCC(=O)NCc3ccc(N(C)C)cc3)c2)CC1`, the compound was called inactive.
As for `CC(=O)c1ccc(NS(=O)(=O)c2ccc(-c3cc(C)no3)s2)cc1`, the “activity change, negative = inhibition” value is -10.1%.
Take `N#Cc1ccc(-c2ccc(NC(=O)c3cccs3)cn2)cc1`: the “activity change, negative = inhibition” value was 4.86%.
Consider `CN[C@H]1CN(c2ccc3c(=O)c(C(=O)O)cn(-c4nccs4)c3n2)C[C@@H]1OC`, for which the “activity change, negative = inhibition” value was -5.01% [at 5.1 µM].
On to `COc1ccc2oc(=O)c(-c3cn4c(n3)sc3cc(OC)ccc34)cc2c1`, for which the “activity change, negative = inhibition” value is -19.8%.
With `COc1ccc(Cc2nc3ccc(C(=O)NCc4ccccc4Cl)cc3o2)cc1`, the “activity change, negative = inhibition” value is -15.7%.
Regarding `O=C(C1CCCC1)N1CC2(CCCN(Cc3ccccn3)C2)Cc2ccccc21` (stereo unspecified), the outcome was inactive.
Same read-out and setting: the value for `Cc1cc(C(=O)NC2CC(c3cc(=O)[nH]cn3)C2)cc(S(N)(=O)=O)c1C` (stereo unspecified) was “inactive”.
Take `COc1ccc(-c2nc(S(=O)(=O)c3ccccc3)c(N3CCCCC3)o2)cc1`: the Potency is 11.2 µM (active).
On to `O=C(c1nc(-c2ccsc2)c2cnccn12)N1CCCC1`, for which the “activity change, negative = inhibition” value was -15.1% [at 39.2 µM].
Consider `COc1cccc(Nc2ccc(N3CCN(C(C)=O)CC3)cc2)c1OC`, for which the result was inactive.
Turning to `COCC(=O)N(C[C@H]1O[C@@H](CC(=O)NC2CC2)[C@H](O)[C@@H]1O)C[C@H]1O[C@@H](CC(=O)NC2CC2)[C@H](O)[C@@H]1O`, the call was inactive.
As to `CCCC12CN3CC(CCC)(CN(C1)C3c1c[nH]c3ccc(OC)cc13)C2=O` (stereo unspecified), the “activity change, negative = inhibition” value was 8.29%.
Take `Cn1nnnc1Sc1ncnc2n[nH]c(-c3cccc(S(C)(=O)=O)c3)c12`: the Potency was 2.82 µM (active).
Consider `COc1ccc(CN2CCN(CCCSc3cc(C(C)(C)C)c(O)c(C(C)(C)C)c3)CC2)c(OC)c1OC`, for which the “activity change, negative = inhibition” value is 11.3% [at 5.1 µM].
Consider `COc1ccc(C(=O)Nc2cccc(C(=O)OCc3cc(=O)n4c5c(sc4n3)CCCC5)c2)cc1`, for which the “activity change, negative = inhibition” value is -10.2%.
As to `Cc1cccc(Nc2nc(C)nc(N)c2S(=O)(=O)c2ccccc2)c1`, the compound was called inactive.
Consider `CCN(CC)c1cc(CCC(=O)NCc2cc(F)ccc2F)ccn1`, for which the compound was classed as inactive.
`Cc1cc(F)ccc1NC(=O)CCC1CCCN(C(=O)c2ccc(Cl)s2)C1` (stereo unspecified): the “activity change, negative = inhibition” value is -2.75%.
Still for that read-out and setting: the value for `COCc1nc(C2CC(N)C2)cc(N2CCC(Cn3cccn3)CC2)n1` (stereo unspecified) was -3.16%.
For `CC(C)(C)c1cc(C(=O)O)c(NC(=O)Nc2ccc3[nH]ncc3c2)s1`, the “activity change, negative = inhibition” value was 3.33%.
As for `COc1cccc(-c2nc(S(=O)(=O)c3ccc(C)cc3)c(NCc3ccccc3)o2)c1`, the “activity change, negative = inhibition” value was -20.1%.
On the same count and under the same terms, then `CCOc1ccc(CNC(=O)c2ccc3nc(CC)c(CC)nc3c2)cc1OC`, with -2.04%; and `O=C(CC1N=C2c3ccccc3N=C(SCc3cccc(Cl)c3)N2C1=O)NCc1ccc2c(c1)OCO2` (stereo unspecified), with -20.2%; and `O=[S+]([O-])(c1ccc2c(c1)OCCO2)N1CCN([S+](=O)([O-])c2c(Cl)cc(Cl)cc2Br)CC1`, with -5.69%.
Take `O=C(CSc1ncc(CO)n1Cc1ccc(Cl)cc1)NCc1ccc(F)cc1`: the “activity change, negative = inhibition” value was -6.18%.
Same read-out and setting: the value for `Cc1ccccc1[C@@H](C(=O)NC1CCCCC1)N(C(=O)Cn1ccnc1C)c1cccc(F)c1` was 4.93%.
On to `COC([CH2][Hg])CNC(=O)c1ccccc1OCC(=O)O` (stereo unspecified), for which the Potency is 1.49 µM (active).
In the case of `Cc1nc(C)c(-c2ccc3ncnc(N(C)Cc4sccc4C)c3c2)s1`, the result was inactive.
`COCCNc1ncnc2c1c(-c1ccccc1)cn2-c1ccc(C)c(Cl)c1`: the “activity change, negative = inhibition” value was -18.5%.
Still for that read-out and setting: the value for `CCOC(=O)c1cc2c(=O)n3ccccc3nc2n(CCCOC)c1=NC(=O)C(C)Oc1ccccc1` (stereo unspecified) was -15%; that for `O=C(c1cccc(F)c1)N1CCCC(CN2CCOCC2)CC1` (stereo unspecified) was -18.1%.
With `CCOC(=O)c1c(S(=O)(=O)NCC(=O)Nc2ccc(Cl)c(C(F)(F)F)c2)c(C)n(C)c1C`, the “activity change, negative = inhibition” value was -19.1%.
As to `COc1ccc(Cc2ncc3c(n2)CN(C(=O)c2ccc(OC)c(O)c2)C3)cc1`, the “activity change, negative = inhibition” value was 4.72%.
Consider `COc1cccc(-n2ccn(CC(=O)NCc3ccc(C)cc3)c(=O)c2=O)c1`, for which the “activity change, negative = inhibition” value was -14.9%.
